Screens deposited in PubChem BioAssay by National Center for Advancing Translational Sciences (NCATS).
HT1080-NT tox – kills 2HG-producing HT-1080-NT fibrosarcoma cells; hit rate 1.6% among 360,000; Potency, µM (series often up to 46.1 µM), without a hit: at the top dose activity, negative = less viability, hits mostly cytotoxic; HT-1080-NT fibrosarcoma viability, CellTiter-Glo ATP luminescence, 48 h;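 note: NT is the 2HG producing partner of a matched IDH1 knockdown line; potency is the fitted concentration of half-maximal effect; 0% = DMSO-treated cells and -100% = media-only wells without cells; nearly all actives have a fitted effect of over 55% in size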
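Luminescent CellTiter-Glo readout after 48 hours of compound exposure at 37 degrees C defined viability of HT-1080-NT cells. Activity was normalized to DMSO wells and cell-free media wells; concentration-response curves were fitted and assigned curve classes.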
ELG1 DNA repair – ELG1-dependent DNA repair inhibition | hit rate 2.3% among 330,000 | Potency, µM (doses to about 46.1 µM), without a hit: at the highest dose activity change, negative = inhibition, most hits filed as inhibitors | HEK293T ELG1-luciferase reporter, luminescence, 16 h; DNA damage induced by 5-fluorouridine; note: potency is the fitted concentration of half-maximal effect; nearly all actives have a fitted effect of over 55% in size
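5-Fluorouridine DNA damage + compound/DMSO, 2,000 cells/well, 16 h, 37 °C/5% CO2. ONE-Glo, 30 min RT, luminescence. Readout = decrease in reporter signal.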
DT40 TDP1 no CPT – qHTS for Inhibitors of human tyrosyl-DNA phosphodiesterase 1 (TDP1): qHTS in cells in absence of CPT. DT40 Tdp1-/- hTDP1 cells, no CPT, ATP luminescence, 48 h. Potency, µM (series often up to 46.2 µM), without a hit: top-dose activity change, negative = growth inhibition, hits mostly inhibitors. hit rate 15% among 420,000. AID 686978, 2013; note: potency is the fitted concentration of half-maximal effect; nearly all actives have a fitted effect of over 55% in size
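Readout: luminescence from CellTiter-Glo after 30 min in the dark at RT. Cells: DT40 Tdp1-/- with stable hTDP1, 400/well. Exposure: compounds alone, ≥48 hr, 37 °C.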
HT1080 IDH1KD tx – kills HT-1080 cells with IDH1 knockdown | HT-1080 IDH1 knockdown viability, ATP luminescence, 48 h | hit rate 2% among 360,000 | Potency, µM (top dose mostly 46.1 µM), for the others: at the top dose activity, negative = toxicity, usual class: cytotoxic | AID 686971;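 note: potency is the fitted concentration of half-maximal effect; 0% = DMSO wells and -100% = cell-free medium wells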
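Knockdown cells (IDH1KD HT-1080) received compounds 2 h after plating at 750 cells/well and were kept 48 h at 37 °C in 5% FBS RPMI. A CellTiter-Glo luminescence read gave % activity for curve fitting.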
TDP1 cell CPT – DT40-hTDP1 cell growth loss with CPT; chicken DT40 Tdp1-/-;hTDP1 cells + 20 nM CPT, ATP luminescence, 48 h; Potency, µM (top dose mostly 46.2 µM), for inactives: top-dose activity change, negative = growth inhibition, most hits filed as inhibitors; hit rate 12% among 420,000; note: potency is the fitted concentration of half-maximal effect; nearly all actives have a fitted effect of over 55% in size
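Chicken DT40 Tdp1-/- cells complemented with human TDP1, 400 cells/well, exposed to compounds plus 20 nM camptothecin for at least 48 h at 37 C; viability read as ATP content by CellTiter-Glo luminescence.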
IL1B secr inh – inhibitors of inflammasome signaling (IL-1 beta secretion) | activity change, % at 57.5 µM | THP-1 LPS/ATP IL-1B secretion, AlphaLISA, 16 h; active compounds read low | hit rate 4.7% among 360,000; in the data active = activity change below about -50%; inconclusive = mostly about -30% to -49%
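THP-1 cells pretreated 1 hr with compounds (up to 57.5 uM final), then stimulated with LPS (250 ng/mL final) plus ATP (1.25 mM final); secreted IL-1B measured by AlphaLISA after 16 hr, decreased signal indicating inhibition.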
Starred values were filed as active, the others as inactive; ? = inconclusive; · = no result shown; [ ] = remark or other dose. Sampled rows, rich in hits. Any-hit rate of the full collection: about 19%. Unless noted, calls come from the whole dose curve; as a rule, active = well fitted curve in the direction sought with a large enough effect; inconclusive = small, poorly fitted or top-dose-only effect, or another doubt; inactive = no such curve, though single readings can be large; an effect the other way counts as inactive or inconclusive. Unless noted, % is set by controls: 0 for no effect and ±100 for the full control effect.

SMILES | HT1080-NT tox | ELG1 DNA repair | DT40 TDP1 no CPT | HT1080 IDH1KD tx | TDP1 cell CPT | IL1B secr inh
CCCNc1c(NS(=O)(=O)c2c(F)c(F)c(F)c(F)c2F)c(=O)oc2ccccc12 | ? | -13% | 14% | ? | -7% | 0
Cc1ccc(Sc2ncccc2C(N)=O)cc1 | -5% | · | -28% | -4% | -7% | -1
Cc1ccsc1C1C(C#N)=C(N)N(N(C)C)C2=C1C(=O)CC(C)(C)C2 (configuration not stated) | -4% | -3% | -1% | -14% | 7% | -2
O=C(N/N=C/c1ccc2c(c1)OCO2)c1ccc2c(c1)OCCO2 | ? | ? | ? | 23µM* | 16µM* | -8
COc1ccccc1NC(=O)Cn1c(=O)n(-c2ccccc2Cl)c(=O)c2sc3ccccc3c21 | · | · | 10µM* | · | ? | ·
CCOC(=O)c1cc2c(ccn2-c2ccc(F)cc2)n1CC(=O)N1CCN(C(=O)c2ccco2)CC1 | -3% | ? | 12µM* | -8% | ? | 0
Cc1ccccc1-n1ncc2c1CC(C)(C)CC2NC(=O)c1snnc1C (configuration not stated) | 1% | 10% | 26µM* | -11% | ? | 5
CCOc1ccc(C(c2c(O)cc(C)n(CCOC)c2=O)N2CCN(c3ccc(F)cc3)CC2)cc1 (configuration not stated) | · | · | ? | · | -21% | ·
O=C(COc1ccccc1Cl)Nc1ccc2oc(=O)ccc2c1 | -20% | ? | 3% | -6% | 13% | -6
CN(C)CCn1nnc2c(=O)oc3ccccc3c21 | 15% | 4% | -15% | 6% | -1% | 2
COc1ccc(CCN2CC(C(=O)NCc3cccc(F)c3)CCC2=O)cc1 (configuration not stated) | 10% | · | -17% | 11% | -2% | 5
CCOc1ccccc1OCCC(=O)OCC(=O)Nc1c(C)nn(-c2ccccc2)c1C | -1% | 24% | -10% | -4% | -12% | 19
C=CCN(c1ccccc1OC)S(=O)(=O)c1cccc(C(=O)NC2=NCCS2)c1 | 2% | 23µM* | 23µM* | 2% | ? | -11
COc1ccc(-c2noc(CSCC(=O)Nc3cccc(C(F)(F)F)c3)n2)cc1OC | · | · | -19% | · | 1% | ·
O=C(CN1C(=O)NC2(CCCC2)C1=O)OCc1ccc(Cl)cc1Cl | 4% | -7% | -9% | 1% | -13% | 1
O=C(Nc1ccc(Br)cc1)c1ccc(F)c(S(=O)(=O)NC2CCCCCC2)c1 | · | · | 1.6µM* | · | 2.9µM* | ·
CC(=O)N1c2ccc(S(=O)(=O)NCCC(=O)Nc3ncccc3C)cc2CC1C (configuration not stated) | 2% | 11% | 18% | 3% | -17% | 13
COc1cc2c(cc1OC)C(c1ccc(N)cc1)=NNC(=O)C2 | · | · | 15µM* | · | 21µM* | ·
Cc1cccn2cc(CCNC(=O)Cc3cccs3)nc12 | 13% | ? | 1% | 13% | 6% | -74*
COc1cc(NS(=O)(=O)c2cc(Br)cc3c2N(C(C)=O)C(C)C3)cc(OC)c1 (configuration not stated) | · | · | 18µM* | · | 13µM* | ·
CCOc1ccccc1OCCCC(=O)N1CCN(S(=O)(=O)c2ccc(C)cc2)CC1 | 0% | -17% | ? | 9% | ? | -20
O=C(COC(=O)c1ccc(Cl)cc1Cl)Nc1cccc(S(=O)(=O)NC2=NCCC2)c1 | 1% | -9% | -2% | -21% | 0% | 0
COc1ccc(-c2nc3n(n2)C(c2ccccc2OC)C(C(=O)Nc2cccnc2)=C(C)N3)cc1 (configuration not stated) | · | · | ? | · | -16% | ·
COc1ccc(NC(=O)C2CCCN(C(=O)c3cnn(-c4ccccc4)c3-n3cccc3)C2)cc1 (configuration not stated) | · | · | 10µM* | · | ? | ·
COc1cc2c(cc1OC)CN(CC(=O)Nc1ccc(C)c(S(=O)(=O)N3CCOCC3)c1)CC2 | -3% | ? | ? | 0% | 4% | -13
SMILES | HT1080-NT tox | ELG1 DNA repair | DT40 TDP1 no CPT | HT1080 IDH1KD tx | TDP1 cell CPT | IL1B secr inh
CCCN(Cc1nnc(-c2ccccc2Cl)o1)C(=O)c1cccc(S(=O)(=O)N2CCOCC2)c1 | -3% | 8% | -22% | -2% | ? | -29
COc1ccc(C(=O)O/N=C(\N)c2ccccc2)cc1 | ? | ? | -23% | ? | -17% | -1
Cc1ccc(N(Cc2cc3ccccc3[nH]c2=O)C(=O)c2cccs2)cc1C | 14% | 23µM* | 18µM* | 17% | ? | -28
CC(=O)Nc1ccc(S(=O)(=O)NNc2ccc([N+](=O)[O-])cc2)cc1 | ? | -16% | ? | 16µM* | ? | -7
COc1cc(Cl)ccc1OC1(C)CCN(Cc2cccc(OC)c2OC)C1 (configuration not stated) | ? | · | 16µM* | ? | 13µM* | -3
COc1ccc(Cl)cc1NC(=O)CSc1nc(Nc2ccccc2)nc(N2CCOCC2)n1 | -19% | -8% | 18µM* | -22% | ? | -15
O=C(Nc1ccc(F)cc1)Nc1nnc(Cc2ccccc2F)s1 | -16% | -9% | 13µM* | -12% | 16µM* | 5
COc1cccc(N/C=C(\C#N)c2ccc(OCCCF)cc2)c1 | 3% | 21% | ? | 13% | 18µM* | -52*
C=CCC[C@H](Cc1ccc(F)cc1)C(=O)OC[C@H](Cc1c[nH]c2ccccc12)NC(=O)[C@@H](CC=C)CC(=O)NCCO | -14% | 21µM* | ? | -7% | ? | -12
OCc1nc2ccccc2n1Cc1ccc(Cl)cc1 | 0% | -10% | ? | -9% | ? | -19
O=C(Nc1ccc(Oc2ccc(NC(=O)Nc3ccccc3Cl)cc2)cc1)Nc1ccccc1Cl | -1% | -18% | 21µM* | -17% | 18µM* | -8
CCCCN(C=O)c1c(CC)nc2c(OCc3cccc(Cl)c3)cccn12 | -4% | · | ? | -22% | ? | 14
CC(C)(C)c1ccc(C(=O)N2CCC2(C)C(=O)NCC(F)(F)F)cc1 (configuration not stated) | -2% | · | ? | -18% | ? | 0
CCC(=O)c1ccc(OCC(O)CN(CCc2ccccc2)Cc2ccccc2)cc1 (configuration not stated) | ? | ? | 21µM* | -10% | ? | -80*
C/C(=N\NC(=O)c1csc(C)c1C)c1ccc(Cl)s1 | -1% | ? | 23µM* | 4% | 23µM* | -5
COc1cc2c(-c3ccc4cc[nH]c4c3)c(-c3ccc(C#N)cc3)oc(=O)c2cc1OC | -4% | -21% | 9.2µM* | -8% | 5.8µM* | 15
CC1(c2ccccc2)CC(C)(C)N(C(=O)c2ccccc2Cl)c2ccccc21 (configuration not stated) | · | · | 5.2µM* | · | 6.5µM* | ·
